Among the data in ChEMBL document CHEMBL3433997, “St. Jude Leishmania screening dataset” (2016) are inhibition values, retold here.

The term inhibition denotes the relative decrease from the control value, in per cent.

Several values for one entry are separate records, joined by “and”; a condition that tells them apart may be missing. Equal entries are not always repeated.

The target in this assay is Glucose transporter (Leishmania mexicana) (UniProt O61059). As to the kind of experiment: ST_JUDE_LEISH: Cytotoxicity at 2uM final concentration against transgenic Leishmania Mexicana promastigotes LmGT2 that are glucose transport deficient and complemented with the L. Mexicana glucose transporter 2. Activity is measured by DNA content using SYBR green in vitro. It counts as functional.
Consider `CCCCCCc1cc(O)c2c3c(c(=O)oc2c1)CCN(C)C3`, for which the inhibition was found to be 6.76%. The result for `O=C(/C=C/c1cc(F)c(F)cc1F)N1CCC(CN2CCC(c3c[nH]c4ccccc34)CC2)CC1` reads 0.46%.

On to `COc1ccc(CN2CCN(CCOC(c3ccccc3)c3ccccc3)CC2)c(O)c1`, for which the inhibition was found to be 0.74%. As for `COc1ccc(C(=O)C2CC2CN2CC=C(c3c[nH]c4ccc(OC)nc34)CC2)cc1` (stereo not given), the figure is 2.37%; as for `Cn1nc(-c2ccc(S(=O)(=O)NC3CCC(CN4CCC(c5c[nH]c6ccccc56)CC4)CC3)s2)cc1C(F)(F)F` (stereo not given), 1.24% and 0.16%. As for `CC(Cc1ccc(SC(C)(C)C)cc1)NCC(O)c1cccc(Cl)c1` (stereo not given), the figure is -0.72%; as for `O=C(/C=C/c1ccc(Cl)c(Cl)c1)NCCCCCN1C2CCC1CC(c1c[nH]c3ccc(O)cc13)C2` (stereo not given), -3.07% and -2.2%. With `COc1cccc(C=CC(=O)NC2CCC(CN3CCC(c4c[nH]c5ccccc45)CC3)CC2)c1OC` (stereo not given), the inhibition stood at 14.2%. As to `CCN(CC)CCN1C(=O)C(O)(c2ccccc2Cl)c2c1cc(C(N)=O)cc2C(F)(F)F` (stereo not given), the inhibition is 2.69%. For the molecule `CC(C)CNCc1cccc(-c2ccc(CN(C(=O)NC3CCCCC3)C3CCN(Cc4ccccc4)CC3)cc2)c1`, the inhibition was 5.84%.

`C/C=C1\CN2CC[C@H]1C[C@H]2[C@H](O)c1ccnc2ccc(O)cc12`: the inhibition came out at 0.93%.

On to `COC(=O)C(C)(C)c1ccc(CC(C)NCC(O)c2cccc(C(F)(F)F)c2)cc1` (stereo not given), for which the inhibition is 9.96%. The result for `CN(c1cc(NC(=O)c2ccc(F)cc2)ccn1)C1CCN(Cc2ccc(C#N)cc2)CC1` reads 4.46%. Take `O=C(c1cc(C(=O)NCc2ccc(Cl)cc2)c(=O)n(Cc2ccc(Cl)cc2)c1)c1cc(Cl)ccc1O`: the inhibition came out at 3.58%. As for `OC(CNC12CC3CC(CC(C3)C1)C2)c1cccc(C(F)(F)F)c1` (stereo not given), the figure is -0.45%; as for `OC(CNC1CCCCCC1)c1ccc(Cl)c(Cl)c1` (stereo not given), -0.87%. As for `O=C(/C=C/c1ccc(C(F)(F)F)cc1)NC1CCC(CN2CCC(c3c[nH]c4ccccc34)CC2)CC1` (stereo not given), the figure is 0.63% and -2.05%; as for `CCCCCc1cc(O)c2c(c1)OC(C)(C)c1ccncc1-2`, 3.5%; as for `CNCCCCCCOc1ccc(CC(C)NCC(O)c2cccc(C(F)(F)F)c2)cc1` (stereo not given), 1.22%. Take `c1ccc(C(OCCC2CCN(Cc3cccc4cccnc34)CC2)c2ccccc2)cc1`: the inhibition was found to be 5.64%.

On to `NCC(=O)c1cc2c(cc1N)OCCO2`, for which the inhibition worked out at 3.9%. As for `CC[C@H]1CN2CC[C@@H]1C[C@H]2[C@H](O)c1cc(N2CCC(O)(c3ccccc3)CC2)nc2ccc(OC)cc12`, the figure is 1.87%; as for `O=C(NC1CCC(CN2CCC(c3c[nH]c4ccccc34)CC2)CC1)c1[nH]c(=O)[nH]c(=O)c1F` (stereo not given), -0.11%; as for `COc1cccc(C2(NC[C@@H](O)[C@H](Cc3ccccc3)NC(=O)c3ccccc3)CCCCC2)c1`, -4.56%.

With `O=C(/C=C/c1ccc(O)cc1)NC1CCC(CN2CCC(c3c[nH]c4ccccc34)CC2)CC1` (stereo not given), the inhibition is -0.07%. The result for `COc1cccc(/C=C/C(=O)NC2CCC(CN3CCC(c4c[nH]c5ccccc45)CC3)CC2)c1` (stereo not given) reads 3.07% and -2.7%. For `COc1ccc(C2CNCc3c2cc(OC)c(OC)c3Cl)cc1` (stereo not given), the inhibition is -0.73%. Consider `O=C(/C=C/c1ccc(Cl)c(Cl)c1)Nc1cccc(CN2CCC(c3c[nH]c4ccc(O)cc34)CC2)c1`, for which the inhibition was -0.7%. The result for `O=C(NC1CCC(CN2CCC(c3c[nH]c4ccccc34)CC2)CC1)c1csc(-c2ccc(C(F)(F)F)cc2Cl)n1` (stereo not given) reads 10.2%. `O=C(/C=C/c1ccc(Cl)c(Cl)c1)NCC1CCCC(CN2CCC(c3c[nH]c4ccccc34)CC2)C1` (stereo not given): the inhibition amounted to 0.26%. In the case of `COC(=O)c1ccc(CC(C)NCC(O)c2ccc(F)c(Cl)c2)cc1` (stereo not given), the inhibition is 2.31%. `Clc1ccc2nccc(N3CCC(CN4CCC(c5c[nH]c6ccccc56)CC4)CC3)c2c1`: the inhibition came out at 2.61%.

For the molecule `O=C(/C=C/c1ccc(Cl)c(Cl)c1)N1CCC(CN2CCC(c3c(-c4ccccc4)[nH]c4ccccc34)CC2)CC1`, the inhibition stood at 0.62%. In the case of `CNC(=O)c1ccc2[nH]cc(C3CCN(CC4CCC(NC(=O)/C=C/c5ccc(Cl)c(Cl)c5)CC4)CC3)c2c1` (stereo not given), the inhibition was 4.82%. The result for `NC(=O)c1ccc2[nH]cc(C3CCN(CC4CCC(NC(=O)/C=C/c5ccc(Cl)c(Cl)c5)CC4)CC3)c2c1` (stereo not given) reads 0.5% and 1.58%; that for `COC(=O)c1ccc(CC(C)NCC(O)c2cccc(OCc3ccccc3)c2)cc1` (stereo not given), 8.15%; that for `COc1ccc(CCNCc2ccc3c(C)cc(N)nc3c2)cc1`, 2.71%. In the case of `CC1(C)CCCN(C(=O)Cc2ccc3c(c2)CCCC3)C1CN1CC=CC1` (stereo not given), the inhibition stood at 8.93%.

In the case of `COC(=O)c1ccc(CC(C)NCC(O)c2ccccc2Cl)cc1` (stereo not given), the inhibition turned out to be 1.21%. As for `O=C(/C=C/c1ccccc1O)NC1CCC(CN2CCC(c3c[nH]c4ccccc34)CC2)CC1` (stereo not given), the figure is -1.86% and -3.26%.
